# Results filed as inconclusive are left out. A call without a number means that no potency is given here. The source made the active and inactive calls. The call rests on the fitted dose curve; in most records, active means well fitted inhibition curve with a large enough effect; inconclusive means small, poorly fitted or top-dose-only effect; inactive means flat fitted curve, though single readings scatter.
# Biological target: Calcium and integrin-binding protein 1 (Homo sapiens) (UniProt Q99828)
# Sequence (Q99828 whole entry, looked up): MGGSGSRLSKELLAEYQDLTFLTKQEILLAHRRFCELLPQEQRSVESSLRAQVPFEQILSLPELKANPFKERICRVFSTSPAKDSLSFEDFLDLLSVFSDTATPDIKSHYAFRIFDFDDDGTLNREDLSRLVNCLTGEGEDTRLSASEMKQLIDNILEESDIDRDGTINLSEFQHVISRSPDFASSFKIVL
# Assay: Primary qHTS for Identification of Calcium Integrin Binding Protein 1 (CIB1) Competitor (AID 1508620)
# Conditions: CIB1-GST / FITC-alphaIIb peptide fluorescence polarization; series mostly up to 114 µM
# Procedure, shortened: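 CIB1-GST (1 uM final) and compound incubated 15 min at room temperature before adding FITC-alphaIIb peptide tracer (100 nM final). Competition for binding read by fluorescence polarization (ex 480, em 540) after another 15 min at room temperature.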
# Potency means the concentration at half of the fitted maximal effect.
row,SMILES,Potency
1,O=C(Cc1ccc(Cl)c(Cl)c1)Nc1ccc([S+](=O)([O-])Nc2ccc([N+](=O)[O-])cc2)cc1,inactive
2,O=C(Nc1ncc(-c2ccccc2)s1)c1ccc(-c2cccc([N+](=O)[O-])c2)o1,inactive
3,CC(C)c1ccccc1-c1ncc(F)c(NC(C)(C)c2ccc(-c3cccnc3)cc2)n1,inactive
4,Cc1c(P(=S)(c2ccccc2)c2ccccc2)c2ccccc2n1C(=O)Cc1ccccc1,inactive
5,O=C1Nc2ccccc2/C1=C\c1ccc(O)c(Cl)c1,inactive
6,O=C1CCCC2=C1C(c1[nH]ncc1Cl)NC(=NCCc1cccnc1)N2 (stereo not given),inactive
7,Cc1cccc(-n2cnc3cc(C(=O)N4CC(C)CC(C)C4)ccc32)c1 (stereo not given),inactive
8,Cc1csc(CNc2ncnc3ccc(-c4ccc5c(c4)OCO5)cc23)c1,inactive
9,O=[N+]([O-])c1cc(C(F)(F)F)ccc1N1CCN(C(=S)Nc2cc(Cl)ccn2)CC1,inactive
10,C=C(C)c1cc2c(s1)c1cnn(Cc3ccccc3F)c(=O)c1n2C,inactive
11,Cc1cc2c(s1)c1cnn(Cc3ccc(C#N)cc3)c(=O)c1n2C,inactive
12,Cc1cc(NC(=O)Nc2nnc(C3CCCCC3)s2)ccc1Cl,inactive
13,COc1ccc(C2Nc3ccccc3C(=O)N2Cc2cccs2)cc1COc1c(C)cccc1C (stereo not given),inactive
14,Cc1cnc(-c2ccccc2C(C)C)nc1NCc1cccs1,inactive
15,Cc1ccccc1CSc1nc2ncc(Br)cc2[nH]1,inactive
16,CC(C)(C)Nc1nc(C#N)nc(Nc2ccccc2)n1,inactive
17,COc1ccc(C2=Nn3c(nnc3-c3ccc(OC)c(OC)c3)SC2)cc1,inactive
18,Cc1cccc(CNc2ncnc3ccc(-c4ccc5c(c4)OCCO5)cc23)c1,inactive
19,O=C(O)c1ccc(O)c2ncc(-c3ccc(N4CCOCC4)cc3)cc12,inactive
20,COc1cccc(N2C(=O)c3ccccc3C2=O)n1,inactive

row,SMILES,Potency
1,Cc1ccc(/C=C/C(=O)Nc2cccc([S+](=O)([O-])Nc3ccccc3F)c2)cc1,inactive
2,S=C(Nc1cc(Cl)ccn1)N1CCN(c2ccc3ccccc3n2)CC1,inactive
3,O=S(=O)(c1cccc(F)c1)N1CCN(S(=O)(=O)c2ccc3c(c2)OCCO3)CC1,inactive
4,CN1CCc2ccc3c4c2[C@]1(C)Cc1cccc(c1-4)OCO3,39.8 µM (active)
5,COc1cccc(C2c3c(ncn(-c4cccc(C#N)c4)c3=N)Oc3ccc4ccccc4c32)c1 (stereo not given),inactive
6,Cc1ccc(-c2ccc(=O)n(CC(=O)NCCCc3ccccc3)n2)cc1,inactive
7,Cc1ccc(CN(C)c2ncnc3ccc(-c4ccc5c(c4)OCO5)cc23)o1,inactive
8,Cc1cnc(-c2ccccc2C(C)C)nc1NCc1ccc(C(N)=O)cc1,inactive
9,O=C(NCCc1nc2ccccc2n1CCOc1ccc(C(F)(F)F)cc1)C1CCCCC1,inactive
10,Cc1cc(C)n2ncc(C(=O)NCC(C)C)c2n1,inactive
11,Nc1cccc(CNc2ccc(S(=O)(=O)Nc3nccs3)cc2)c1O,inactive
12,O=C1CCCC2=C1C(c1ccccc1Cl)N=C(c1ccccn1)N2 (stereo not given),inactive
13,COc1ccc(Nc2nn3c(=O)c4ccccc4nc3s2)cc1,inactive
14,C#CCOc1ccc(C(C)=O)cc1-c1nnc2n1N=C(c1ccc(OC)c(O[C@@H]3CCOC3)c1)CS2,inactive
15,CCc1cccc(CC)c1OCc1cc(C2Nc3ccccc3C(=O)N2Cc2ccco2)ccc1OC (stereo not given),inactive
16,O=C(CSc1nc2ccccc2[nH]1)N1CCOCC1,inactive
17,NC(=O)C1CCN(c2nc(-c3cccc4ccccc34)cs2)CC1,inactive
18,CCOC(=O)C1CCN(C(=O)C(C)(C)NC(=O)Nc2ccc(Cl)cc2Cl)CC1,inactive
19,O=C(Nc1ccc(Cl)cc1)Nc1nnc(-c2ccncc2)s1,inactive
20,Cc1csc(CNc2ncnc3ccc(-c4ccc(C(=O)O)o4)cc23)n1,inactive

# Reference: PubChem BioAssay (NCATS)
